# Source: PubChem BioAssay
# An excerpt weighted towards active compounds, which were near 19% of everything screened.
# DT40 TDP1 CPT – DT40-hTDP1 cell growth loss with CPT. chicken DT40 Tdp1-/-;hTDP1 cells + 20 nM CPT, ATP luminescence, 48 h. Potency, µM (titrated, usually from 46.2 µM), inactives show at the top dose activity change, negative = growth inhibition, hits mostly inhibitors. actives 12% (n = 420,000). AID 686979; further: nearly all actives have a fitted effect of over 55% in size
#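 Chicken DT40 Tdp1-/- cells complemented with human TDP1, 400 cells/well, exposed to compounds plus 20 nM camptothecin for at least 48 h at 37 C; viability read as ATP content by CellTiter-Glo luminescence.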
# VP16 counter – counter-screen for ROR gamma inhibitors: Gal4-VP16 reporter. Potency, µM (titrated, usually from 53.6 µM), for the others: at the highest dose activity, negative = inhibition, usual class: inhibitors. actives 3.5% (n = 310,000). Drosophila S2 Gal4-VP16 UAS-luciferase, luminescence, 20 h;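 further: Gal4-VP16 expression switched on by copper sulfate through the metallothionein promoter; nearly all actives have a fitted effect of over 50% in size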
# TDP1 cell noCPT – qHTS for Inhibitors of human tyrosyl-DNA phosphodiesterase 1 (TDP1): qHTS in cells in absence of CPT; DT40 Tdp1-/- hTDP1 cells, no CPT, ATP luminescence, 48 h; Potency, µM (highest dose often 46.2 µM), without a hit: at the highest dose activity change, negative = growth inhibition, hits mostly inhibitors; actives 15% (n = 420,000); AID 686978, 2013; further: nearly all actives have a fitted effect of over 55% in size
#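 Stably hTDP1-transfected Tdp1-null chicken DT40 cells were treated with library compounds minus camptothecin and grown for at least 48 hr at 37 °C, after which cellular ATP was quantified by luminescence.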
# TDP1 inh – inhibitors of human tyrosyl-DNA phosphodiesterase TDP1; recombinant TDP1, AlphaScreen DNA substrate cleavage; Potency, µM (top dose mostly 130 µM), without a hit: at the top dose activity change, negative = inhibition, usual class: inhibitors; actives 0.28% (n = 350,000); Q9NUW8; AID 485290; further: nearly all actives have a fitted effect of over 40% in size
# Target sequence (Q9NUW8 whole entry, looked up): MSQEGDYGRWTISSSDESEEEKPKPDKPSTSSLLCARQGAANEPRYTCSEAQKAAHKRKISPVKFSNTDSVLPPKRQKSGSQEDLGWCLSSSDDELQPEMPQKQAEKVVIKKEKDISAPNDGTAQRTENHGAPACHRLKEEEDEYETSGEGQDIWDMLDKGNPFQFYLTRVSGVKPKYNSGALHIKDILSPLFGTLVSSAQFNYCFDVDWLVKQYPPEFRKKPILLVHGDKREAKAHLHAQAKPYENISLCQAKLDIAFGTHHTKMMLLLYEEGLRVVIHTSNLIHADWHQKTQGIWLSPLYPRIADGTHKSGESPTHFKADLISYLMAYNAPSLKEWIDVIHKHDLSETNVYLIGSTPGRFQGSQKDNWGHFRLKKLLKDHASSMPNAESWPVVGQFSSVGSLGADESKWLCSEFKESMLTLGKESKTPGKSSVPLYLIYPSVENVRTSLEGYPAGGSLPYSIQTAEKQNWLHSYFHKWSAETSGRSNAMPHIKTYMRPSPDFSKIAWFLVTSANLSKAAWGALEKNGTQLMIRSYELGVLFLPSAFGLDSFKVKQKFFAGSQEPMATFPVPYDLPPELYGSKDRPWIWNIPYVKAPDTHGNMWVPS
#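 Signal: AlphaScreen proximity between streptavidin donor and anti-FITC acceptor beads on intact substrate. Reaction: Tdp1 1 nM, substrate 15 nM final, 5 min RT after 15 min compound preincubation.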
# RORg inh – ROR gamma (mouse) transcription inhibition; P51450; actives 5.4% (n = 310,000); Potency, µM (doses to about 53.6 µM), for inactives: top-dose activity change, negative = inhibition, most hits filed as inhibitors; AID 2551; Drosophila S2 Gal4-RORgamma UAS-luciferase reporter, 20 h; further: nearly all actives have a fitted effect of over 60% in size
#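 Drosophila S2 cells stably expressing Gal4-DBD/mouse RORγ fusion under metallothionein promoter plus UAS-luciferase; compound 1 h, then 700 uM CuSO4 induction for 20 h at ambient temperature; inhibition read as reduced luminescence.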
# * marks the source's active call; other numbers are inactive results; ? = inconclusive; / = no result given; [ ] = dose if it differs, or a comment. The call rests on the fitted dose curve; in most records, active means well fitted curve in the direction sought with a large enough effect; inconclusive means small, poorly fitted or top-dose-only effect, or another doubt; inactive means no such curve, though single readings can be large; an effect the other way counts as inactive or inconclusive. On the % scale 0 is the no-effect control and ±100 the full control effect; potency means the concentration at half of the fitted maximal effect.
SMILES,DT40 TDP1 CPT,VP16 counter,TDP1 cell noCPT,TDP1 inh,RORg inh
CC1CCCN(C(C(=O)Nc2ccc3c(c2)OCO3)c2ccccc2)C1 (stereo not given),15µM*,7%,16µM*,-1%,4%
O=Cc1c(NCc2ccc(Cl)cc2)c2ccccc2[nH]c1=O,4%,-11%,-3%,5%,30%
O/N=C/c1ccnc(SCc2ccccc2)n1,-18%,3.5µM*,-22%,-1%,0.56µM*
C=CCNC(=O)NC(=O)COC(=O)c1ccccc1Sc1ccc(C(F)(F)F)cc1[N+](=O)[O-],?,-7%,-53%,3%,?
Cc1cccc(N2CCN(C(=O)c3ccc4c(c3)CCN4S(C)(=O)=O)CC2)c1C,13µM*,4%,?,3%,15%
CCOc1cc(C(N)=O)cc(Cl)c1OCC,?,-11%,23µM*,5%,6%
Cc1ccc(C)c(N2CCN(S(=O)(=O)c3c(C(=O)N4CCCCC4)c(C)n(C)c3C)CC2)c1,-23%,2%,1%,8%,11%
COc1ccc(C2/C=C\CN(S(=O)(=O)c3ccc(-c4ccccc4)cc3)CC(=O)N2Cc2ccc(F)cc2)cc1 (stereo not given),?,4%,?,7%,-17%
CCCOc1ccc(NC(=O)C(=O)NCCCN2CCOCC2)cc1,-20%,/,-18%,/,/
O=C(CS(=O)(=O)c1cccc2nsnc12)N1CCN(c2cccc(C(F)(F)F)c2)CC1,8.2µM*,/,21µM*,0%,/
COc1cccc(-c2cc(C(=O)N3CCN(Cc4ccccc4)CC3)no2)c1,-21%,-2%,-16%,7%,26%
CCCc1nc2sc3c(SCC(=O)NCc4ccco4)ncnc3c2c2c1CCC2,?,0%,18µM*,20µM*,17%
COc1ccc(N2CCN(C(=O)CN3C(=O)NC4(CCCc5ccccc54)C3=O)CC2)cc1 (stereo not given),-8%,/,16µM*,-1%,/
O=C(c1cccc(N2C(=O)C3C4C=CC(C4)C3C2=O)c1)N1CCN(c2ccccc2Cl)CC1 (stereo not given),?,-10%,21µM*,9%,28%
O=C1c2cnc3nc(SCc4cccc(Cl)c4)nn3c2CC2c3ccccc3CCN12 (stereo not given),15µM*,-1%,21µM*,0%,-15%
CC1(C(=O)NS(=O)(=O)c2ccc(Br)cc2)CCN1C(=O)C1CCCCC1 (stereo not given),-15%,/,-15%,/,/
COc1ccc(-c2cn(Cc3ccc4c(c3)C(=O)c3ccccc3C4=O)nn2)cc1,?,-3%,?,/,-5%
Cn1c(SCC(=O)NNC(=O)Nc2ccccc2)nnc1-c1ccccc1,13%,4%,1%,/,-6%
O=C(Oc1c(Cl)cc(Cl)c2cccnc12)c1cccc([N+](=O)[O-])c1,2.9µM*,/,3.3µM*,4%,0.28µM*
CSCC[C@H](NC(=O)[C@H]1CC[C@H](CNC(=O)[C@@H](N)Cc2ccccc2)CC1)C(=O)O,-3%,5%,6%,/,-17%
Cc1ccc(-n2nc(C(=O)N3CCN(c4cccc(C(F)(F)F)c4)CC3)c3c4ccccc4n(C)c3c2=O)cc1,?,/,?,2%,/
CCN(CC)c1ccc(NC(=O)CCNC(=O)c2ccco2)cc1,7%,-10%,-17%,-1%,-4%
CN(C1CCCCC1)S(=O)(=O)c1ccc2c(c1)c(=O)c(C(=O)NCCc1ccccc1)cn2C,-16%,/,?,2%,/
N=C1C2=C3Sc4ccccc4N3CCCC2=NN1c1cccc(S(=O)(=O)O)c1,-1%,-6%,-9%,-1%,15%
COc1ccc(NC(=O)CCc2c(C)nn(-c3ccc(N4CCOCC4)nn3)c2C)cc1,-11%,-12%,-6%,10%,8%
SMILES,DT40 TDP1 CPT,VP16 counter,TDP1 cell noCPT,TDP1 inh,RORg inh
CCC(c1nnnn1C(C)(C)C)N1CCN(C2CCCC2)CC1 (stereo not given),10%,/,1%,3%,-28%[0.365 µM]
Cn1nc([N+](=O)[O-])nc1Sc1cccc2cccnc12,6.5µM*,18µM*,21µM*,9%,11µM*
CC(C)CNC(=O)NC(=O)COC(=O)c1ccccc1Sc1ccc(C(F)(F)F)cc1[N+](=O)[O-],29µM*,?,?,8%,?
Nn1c(SCC(=O)Nc2ccccc2)nnc(Cc2ccccc2)c1=O,-2%,/,-6%,1%[0.505 µM],/
C=CCOC(=O)C1=C[C@@H](c2ccc(C(F)(F)F)cc2)C[C@@H](OCCCCO)O1,?,/,-19%,/,/
CCCOc1ccc(C(=O)N(Cc2ccc(N(C)C)cc2)CC2CCCO2)cc1 (stereo not given),?,/,?,5%,/
COc1ccc(OC)c(S(=O)(=O)Nc2ccc(C(N)=O)cc2)c1,-29%,1%,-13%,4%,0%
CCOc1ccc(/C=N/n2c(-c3ccccc3)n[nH]c2=S)cc1,?,?,?,/,1.6µM*
CCOC(=O)c1cnc2sc3c(n2c1=O)CCCC3,26µM*,?,15µM*,8%,-18%
CC1(C)Cc2ccccc2-c2nnc(SCC(=O)Nc3ccc4c(c3)OCO4)n21,16µM*,-3%,?,2%,19%
COc1ccc(OC)c(CNC(=O)C(C)n2c(C)c3cnn(-c4ccccc4)c(=O)c3c2C)c1 (stereo not given),?,/,12µM*,5%,/
O=C(Nc1ncc2c(n1)-c1ccccc1OC2)c1ccc(Cl)cc1Cl,-7%,-2%,-1%,2%,-27%
COC(=O)[C@]12CCCCC=C1N(Cc1cccc3ccccc13)C(=O)[C@H](CC(=O)NCCCCc1ccccc1)C2,?,/,16µM*,/,/
O=C(Nc1cccc(S(=O)(=O)N2CCCCCC2)c1)C1=COCCO1,?,/,4%,2%,/
COc1ccc2c(CC(=O)Nc3c(C)n(C)n(-c4ccccc4)c3=O)coc2c1,-14%,-6%,-16%,6%,?
COc1ccc(-c2c(-c3cc(OC)cc(OC)c3)n(C)c3ccc(-c4ccc(OC)c(F)c4)cc23)cc1,-23%,/,?,2%,/
COc1cccc(/C=N/n2c(C3CCCCC3)n[nH]c2=S)c1O,1%,13µM*,14%,/,10µM*
CC1CCCCN1C(=O)c1ccc(C(=O)N2CCCCC2C)cc1 (stereo not given),-17%,3%,-14%,-1%,-13%
COc1ccc(-c2noc(N3CCC(C(=O)NCc4ccccc4Cl)CC3)n2)cc1,16µM*,-20%,26µM*,/,-16%
COc1ccc([N+](=O)[O-])cc1NC(=O)CSc1nc(C)cc(C)n1,16µM*,4%,?,8%,?
CCC(CC)C(=O)N(C)c1c(C)nc2c(OCCOc3ccccc3)cccn12,23µM*,/,13µM*,/,/
O=C(Nc1ccc2nc(SCc3ccccc3)sc2c1)c1ccccc1F,16µM*,/,13µM*,-9%,/
O=C1CCCc2oc3ccc(NS(=O)(=O)c4cccc5cccnc45)cc3c21,?,?,23µM*,50µM*,20%
